A selection: hits, their analogues and other compounds. The true share with any hit is near 19%.
IL-1B inflam inh – inflammasome signaling inhibition, IL-1 beta readout; THP-1 LPS/ATP IL-1B secretion, AlphaLISA, 16 h; stronger effect = lower value; 4.7% of 360,000 active; activity change, % at 57.5 µM; AID 743279; in the data active = activity change below about -50%; inconclusive = mostly about -30% to -49%; also: % is scaled to controls: 0 for no effect and ±100 for the full control effect
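THP-1 cells pretreated 1 hr with compounds (up to 57.5 uM final), then stimulated with LPS (250 ng/mL final) plus ATP (1.25 mM final); secreted IL-1B measured by AlphaLISA after 16 hr, decreased signal indicating inhibition.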
TDP1 block – TDP1 (human) enzyme inhibition. recombinant TDP1, AlphaScreen DNA substrate cleavage. 0.28% of 350,000 active. Potency, µM (doses to about 130 µM), without a hit: at the highest dose activity change, negative = inhibition, most hits filed as inhibitors. Q9NUW8; also: potency is read from the fitted curve at half-maximal effect; % is scaled to controls: 0 for no effect and ±100 for the full control effect; nearly all actives have a fitted effect of over 40% in size
Target sequence (Q9NUW8 whole entry, looked up): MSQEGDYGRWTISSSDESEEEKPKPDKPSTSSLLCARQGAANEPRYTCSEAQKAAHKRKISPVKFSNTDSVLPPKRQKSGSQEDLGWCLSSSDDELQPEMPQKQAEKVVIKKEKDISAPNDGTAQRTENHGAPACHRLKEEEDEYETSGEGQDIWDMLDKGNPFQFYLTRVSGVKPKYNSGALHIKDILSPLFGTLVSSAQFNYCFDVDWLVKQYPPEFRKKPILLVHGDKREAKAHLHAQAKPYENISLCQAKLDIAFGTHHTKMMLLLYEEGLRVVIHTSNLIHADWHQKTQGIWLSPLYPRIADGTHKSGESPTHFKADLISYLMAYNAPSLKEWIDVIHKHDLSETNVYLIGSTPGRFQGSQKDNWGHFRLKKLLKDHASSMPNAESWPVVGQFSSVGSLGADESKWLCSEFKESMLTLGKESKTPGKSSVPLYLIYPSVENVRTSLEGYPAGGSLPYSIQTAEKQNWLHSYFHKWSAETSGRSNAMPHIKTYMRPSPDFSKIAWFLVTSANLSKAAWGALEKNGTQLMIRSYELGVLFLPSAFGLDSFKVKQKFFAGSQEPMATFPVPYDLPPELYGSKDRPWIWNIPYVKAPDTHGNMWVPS
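Recombinant human Tdp1 (E. coli-expressed, 1 nM final) preincubated with compounds 15 min at room temperature, then 5'-biotin/3'-phosphotyrosine-FITC DNA substrate (15 nM final) added for 5 min. AlphaScreen beads (10 ug/ml final) added 10 min; cleavage lowers signal.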
TGFb SMAD3 inh – inhibitors of TGF-b signaling; HepG2 CAGA-GFP TGF-b/SMAD3 reporter, GFP fluorescence, 18 h; TGF-beta stimulated, 500 pg/mL final; Potency, µM (doses to about 46.1 µM), inactives show at the top dose activity, negative = inhibition, most hits filed as inhibitors; 1.2% of 410,000 active; AID 588855; also: potency is read from the fitted curve at half-maximal effect; % is scaled to controls: 0 for no effect and ±100 for the full control effect; nearly all actives have a fitted effect of over 65% in size
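Inhibition of TGF-beta-driven CAGA-GFP reporter expression in HEPG2 cells is measured by cellular GFP fluorescence after 18 h stimulation with 500 pg/mL recombinant TGF-beta in 1% FBS medium at 37 degrees C.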
HepG2 tox – HepG2 cytotoxicity, counter-screen for TGF-b inhibitors. HepG2 CAGA-GFP viability, ATP luminescence, 18 h. Potency, µM (top dose mostly 46.1 µM), for the others: at the highest dose activity change, negative = cytotoxicity, hits mostly cytotoxic. 0.76% of 410,000 active; also: potency is read from the fitted curve at half-maximal effect
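CellTiter-Glo luminescence gave cytotoxicity after 18 hours at 37 degrees C. The cells were HepG2 CAGA-GFP in 1% FBS DMEM, stimulated with 500 pg/mL TGF-beta after compound addition. %Activity was normalised to no-cell wells (complete cell-killing) and DMSO (no toxicity), and curves were fitted and classified.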
DT40 TDP1 CPT – growth inhibition of DT40 Tdp1-/-;hTDP1 cells with camptothecin (screen for TDP1 inhibitors) | Potency, µM (highest dose often 46.2 µM), for the others: at the top dose activity change, negative = growth inhibition, actives largely listed as inhibitors | chicken DT40 Tdp1-/-;hTDP1 cells + 20 nM CPT, ATP luminescence, 48 h | 12% of 420,000 active; also: potency is read from the fitted curve at half-maximal effect; % is scaled to controls: 0 for no effect and ±100 for the full control effect; nearly all actives have a fitted effect of over 55% in size
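Chicken DT40 Tdp1-/- cells stably complemented with human TDP1 were seeded at 400 cells/well in medium containing 20 nM camptothecin, exposed to pin-transferred compounds, and grown at 37 °C for at least 48 hr. Viability was read as ATP luminescence.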
DT40 TDP1 no CPT – qHTS for Inhibitors of human tyrosyl-DNA phosphodiesterase 1 (TDP1): qHTS in cells in absence of CPT; DT40 Tdp1-/- hTDP1 cells, no CPT, ATP luminescence, 48 h; Potency, µM (doses to about 46.2 µM), for inactives: at the highest dose activity change, negative = growth inhibition, most hits filed as inhibitors; 15% of 420,000 active; also: potency is read from the fitted curve at half-maximal effect; % is scaled to controls: 0 for no effect and ±100 for the full control effect; nearly all actives have a fitted effect of over 55% in size
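Growth of hTDP1-complemented DT40 Tdp1-knockout cells is measured by ATP luminescence after at least 48 hr compound exposure at 37 °C, with DMSO substituting for the 20 nM CPT used in the parallel screen.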
Active calls of the source: *; [ ] = another dose, or the depositor's remark. Unless noted, calls follow the shape of the dose curve; as a rule, active = well fitted curve in the direction sought with a large enough effect; inconclusive = small, poorly fitted or top-dose-only effect, or another doubt; inactive = no such curve, though single readings can be large; an effect the other way counts as inactive or inconclusive.

Screening CCCN1C2CCCC1CC(NC(=O)Nc1cccc(C(C)=O)c1)C2 (stereo not given) returned IL-1B inflam inh 21, TDP1 block 2%, TGFb SMAD3 inh 0%, HepG2 tox -21%, DT40 TDP1 CPT -14% and DT40 TDP1 no CPT 2%.
CC[C@]12c3[nH]c4ccc(OC)cc4c3CCN1C(=O)C(CC(=O)NCCCOC)C[C@@H]2C(=O)N1CCN(C(=O)c2ccco2)CC1 (stereo not given in full) was read as IL-1B inflam inh 0, TDP1 block 1%[56.1 µM], TGFb SMAD3 inh -1%, HepG2 tox -19%, DT40 TDP1 CPT 10% and DT40 TDP1 no CPT 1%.
For COc1cccc(CNc2ccc(N3CCCCC3)cc2)c1OC the results were IL-1B inflam inh -3, TDP1 block 15%, TGFb SMAD3 inh inconclusive, HepG2 tox -4%, DT40 TDP1 CPT 26µM* and DT40 TDP1 no CPT inconclusive.
For Cc1ccc(C(=O)CC(=O)c2ccc(C)cc2O)cc1 the results were IL-1B inflam inh -12, TGFb SMAD3 inh -5%, HepG2 tox -26%, DT40 TDP1 CPT inconclusive and DT40 TDP1 no CPT 18µM*.
CSc1ccc(CCNC(=O)c2c(C)oc3ncn(C)c(=O)c23)cc1 was read as TDP1 block 4%, TGFb SMAD3 inh inconclusive, HepG2 tox 4%, DT40 TDP1 CPT inconclusive and DT40 TDP1 no CPT 18µM*.
For CNc1snc(C)c1C(=O)OCC(=O)c1ccc(Cl)cc1 the results were IL-1B inflam inh 16, TDP1 block -4%, TGFb SMAD3 inh -12%, HepG2 tox -20%, DT40 TDP1 CPT 13µM* and DT40 TDP1 no CPT 9.2µM*.
Screening Cc1cccn2c(=O)c3cc(C(=O)NCc4ccco4)c(=N)n(C(C)C)c3nc12 returned IL-1B inflam inh -30, TDP1 block 4%, TGFb SMAD3 inh 3%, HepG2 tox -17%, DT40 TDP1 CPT -26% and DT40 TDP1 no CPT -28%.
For COc1ccc(CNC(=O)c2ccc(CS(=O)Cc3ccc(Cl)cc3)o2)cc1 (stereo not given) the results were IL-1B inflam inh 6, TDP1 block 4%, TGFb SMAD3 inh 1%, HepG2 tox -2%, DT40 TDP1 CPT -2% and DT40 TDP1 no CPT 11%.
Screening COCCN=C1OC(=O)N2C(=O)C3=C4C(C[C@H]5C(=O)N(CC(=O)OC)C(=O)[C@H]5[C@H]4[C@@]12Cc1ccccc1)[C@H]1C(=O)N(CC(=O)OC)C(=O)[C@H]1[C@H]3C (stereo not given in full) returned TDP1 block 5%.
For CC(C)OCCCNC(=S)Nc1ccc(S(N)(=O)=O)cc1 the results were IL-1B inflam inh 10, TDP1 block -6%, TGFb SMAD3 inh 5%, HepG2 tox 7%, DT40 TDP1 CPT 23µM* and DT40 TDP1 no CPT inconclusive.
CCn1cc(S(=O)(=O)c2cccc(C)c2)c(=O)c2cc(F)c(N3CCN(c4ccccc4)CC3)cc21 was read as TDP1 block -2%, TGFb SMAD3 inh 1%, HepG2 tox 0%, DT40 TDP1 CPT -3% and DT40 TDP1 no CPT inconclusive.
For Cc1ccccc1CN1CCc2c(OCC(=O)N3CCCCC3)cccc2C1=O the results were IL-1B inflam inh inconclusive, TDP1 block -1%, TGFb SMAD3 inh inconclusive, HepG2 tox -31%, DT40 TDP1 CPT inconclusive and DT40 TDP1 no CPT inconclusive.
For O=C(O)c1ccc2c(c1)OCCOCCOCCOCCOCCO2 the results were IL-1B inflam inh 18, TGFb SMAD3 inh 10%, HepG2 tox 4%, DT40 TDP1 CPT 5% and DT40 TDP1 no CPT 1%.
For CCS(=O)(=O)c1nc(S(=O)(=O)c2ccc(C)cc2)c(NCC(C)C)s1 the results were TDP1 block 0%, TGFb SMAD3 inh -2%, HepG2 tox -5%, DT40 TDP1 CPT inconclusive and DT40 TDP1 no CPT inconclusive.
CCN(CC(=O)Nc1cc(Cl)ccc1C)C(=O)c1cc([N+](=O)[O-])ccc1N1CCOCC1 was read as IL-1B inflam inh 0, TGFb SMAD3 inh 26%, HepG2 tox 6%, DT40 TDP1 CPT -13% and DT40 TDP1 no CPT -20%.
For O=C(O)c1ccc(-n2nc(-c3ccccc3O)nc2-c2ccccc2O)cc1 the results were DT40 TDP1 CPT inconclusive and DT40 TDP1 no CPT 21µM*.
Screening CCN(C(=O)COC(=O)/C=C/c1cccc(Cl)c1)c1c(N)n(Cc2ccccc2)c(=O)[nH]c1=O returned IL-1B inflam inh 8, TDP1 block 0%, TGFb SMAD3 inh -11%, HepG2 tox 2%, DT40 TDP1 CPT 23µM* and DT40 TDP1 no CPT inconclusive.
`Cc1cc(C)c2nc(N3C(=O)C(O)=C(C(=O)c4ccco4)C3c3cccc(O)c3)sc2c1` (stereo not given) gave IL-1B inflam inh -14, TDP1 block 5%, TGFb SMAD3 inh inconclusive, HepG2 tox -16%, DT40 TDP1 CPT 3% and DT40 TDP1 no CPT 2%.
For CCOC(=O)OCC1OC(C#Cc2ccc(C)cc2C)C=CC1OC(=O)OCC (stereo not given) the results were TDP1 block 1%[21 µM].
CC(C)NC(=O)N(C)C[C@H]1Oc2c(NC(=O)C3CCCCC3)cccc2C(=O)N([C@H](C)CO)C[C@@H]1C was read as IL-1B inflam inh 5, TDP1 block 0%, TGFb SMAD3 inh inconclusive, HepG2 tox -15%, DT40 TDP1 CPT 2% and DT40 TDP1 no CPT -1%.
`COc1ccc(Cl)cc1NC(=O)CN1C(=O)C(=O)N(C2CCCC2)C1=O` gave IL-1B inflam inh 2, TGFb SMAD3 inh 3%, HepG2 tox 2%, DT40 TDP1 CPT 3% and DT40 TDP1 no CPT -1%.
Screening Cc1ccc(NC(=O)c2cc(=O)c3ccccc3o2)cc1S(=O)(=O)N1CCOCC1 returned IL-1B inflam inh 0, TDP1 block 6%, TGFb SMAD3 inh -18%, HepG2 tox -1%, DT40 TDP1 CPT 18µM* and DT40 TDP1 no CPT 12µM*.
`CCc1ccc(S(=O)(=O)/N=C2\C=C(Nc3cccc(C(=O)O)c3)C(=O)c3ccccc32)cc1` gave IL-1B inflam inh -101*, TGFb SMAD3 inh inconclusive, HepG2 tox -89%, DT40 TDP1 CPT 18µM* and DT40 TDP1 no CPT 16µM*.
CN(C)c1ccc(-c2ccnc3c2CC(C)(C(=O)Nc2ccc(Cl)cc2)O3)cc1 (stereo not given) was read as IL-1B inflam inh -23, TGFb SMAD3 inh 1%, HepG2 tox -5%, DT40 TDP1 CPT inconclusive and DT40 TDP1 no CPT inconclusive.
Screening CC(=O)Nc1ccc(-c2ccnc3c2CC(C(=O)Nc2cccc(N(C)C)c2)O3)cc1 (stereo not given) returned IL-1B inflam inh -19, TGFb SMAD3 inh 22%, HepG2 tox -16%, DT40 TDP1 CPT 18µM* and DT40 TDP1 no CPT 2.6µM*.
COC(=O)C(Cc1ccccc1)NS(=O)(=O)c1cc(Br)ccc1Br (stereo not given) was read as TDP1 block 2%, TGFb SMAD3 inh 3% and HepG2 tox 15%.
Screening CC(C)[C@H](N)C(=O)N[C@H]1CCC2C3CC=C4C[C@@H](O)CC[C@]4(C)C3CC[C@@]21C (stereo not given in full) returned IL-1B inflam inh -106*, TGFb SMAD3 inh inconclusive, HepG2 tox 20µM*, DT40 TDP1 CPT inconclusive and DT40 TDP1 no CPT inconclusive.
